Some test systems named below: HCT-15 colon; HT29 colon; SNB-75 CNS; SNB-19 CNS; U251 CNS; PC-3 prostate; SK-MEL-5 melanoma; UACC-62 melanoma; LOX IMVI melanoma; SK-MEL-28 melanoma.
Holding throughout (assay): NCI-60 one-dose screen, 48 h (100 = growth as untreated, 0 = no growth, -100 = all killed)
What all share (details): 10 µM unless noted

Structures are written as SMILES. The panel holds about 83,000 compounds, 20% with a hit somewhere; the sample as a whole holds those more often.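 Values shown are percent growth following 48 h exposure of cells in 96-well plates to a single concentration of compound; below 10 was considered active.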 A number with no mark means an inactive call. Activity calls are given as the source filed them.

For `O=C(N/N=C/c1ccc(Cl)cc1Cl)c1ccccc1Nc1cccc(C(F)(F)F)c1`, the growth with HCT-15 colon was 72.5%; with HT29 colon it was 86.7%; in the test on SNB-75 CNS, 78%; in the test on SNB-19 CNS, 76.1%; with U251 CNS, 22.4%; in the test on PC-3 prostate it was 60.5%. Besides, the growth in the test on SK-MEL-5 melanoma is 53.5%; in the test with UACC-62 melanoma, 65.6%; in the test on LOX IMVI melanoma it was 50%; with SK-MEL-28 melanoma it was 92.2%.
For `COc1cc(/C=C2\CN(C)CC3=C2Nc2nc(SC)[nH]c(=O)c2C3c2cc(OC)c(OC)c(OC)c2)cc(OC)c1OC` (stereo not given), the growth with HCT-15 colon is 36.6%; in the test on HT29 colon, 15%; in the test on SNB-75 CNS, 27.8%; in the test on SNB-19 CNS, 66.8%; in the test on U251 CNS, 20.6%; in the test with PC-3 prostate it was 68%. Also, the growth in the test on SK-MEL-5 melanoma was 58.2%; in the test on UACC-62 melanoma it was 30%; in the test on LOX IMVI melanoma, 3.87% (active); in the test with SK-MEL-28 melanoma it was 44.9%.
For the molecule `N#Cc1c(NC(=O)c2ccco2)[n+]([O-])c2ccccc2[n+]1[O-]`, the growth with HCT-15 colon was 116%; with HT29 colon, 109%; in the test with SNB-75 CNS, 104%; with SNB-19 CNS, 96.8%; in the test on U251 CNS it was 106%; with PC-3 prostate, 130%. Besides, the growth in the test with SK-MEL-5 melanoma is 91%; in the test on UACC-62 melanoma, 81%; in the test with LOX IMVI melanoma, 98.3%; with SK-MEL-28 melanoma, 104%.
For `CC(C)OP(=O)(OC(C)C)c1ncc(-c2ccc(C(F)(F)F)cc2)c(NC2CCCCCC2)n1`, the growth in the test on HCT-15 colon is -7.06% [33.3 µM] (active); in the test on HT29 colon it was -68.3% [33.3 µM] (active); in the test on SNB-75 CNS it was -18.6% [33.3 µM] (active); in the test with SNB-19 CNS, -27.9% [33.3 µM] (active); in the test with U251 CNS, -87.4% [33.3 µM] (active); in the test with PC-3 prostate, -68% [33.3 µM] (active). The growth with SK-MEL-5 melanoma was -87.2% [33.3 µM] (active); with UACC-62 melanoma, -64.8% [33.3 µM] (active); in the test on LOX IMVI melanoma it was -63.3% [33.3 µM] (active); in the test on SK-MEL-28 melanoma, -74.5% [33.3 µM] (active).
`Clc1ccc(C2=NN(c3ccc(Cl)cc3)C(c3cccc(Nc4ccnc5cc(Cl)ccc45)c3)C2)cc1` (stereo not given): the growth is 85.2% in the test with HCT-15 colon; 77.9% in the test with HT29 colon; 77.3% in the test on SNB-75 CNS; 82.3% in the test on SNB-19 CNS; 76.8% with U251 CNS; 65.7% in the test on PC-3 prostate. The growth in the test on SK-MEL-5 melanoma was 92.8%; in the test on UACC-62 melanoma it was 88.3%; in the test on LOX IMVI melanoma it was 85.1%; with SK-MEL-28 melanoma, 104%.
Turning to `N#Cc1ccccc1C#Cc1ccccc1C#Cc1ccc(OCCCCCCOc2ccc(C#Cc3ccccc3C#Cc3ccccc3C#N)cc2)cc1`, the growth is 123% with HCT-15 colon; 111% with HT29 colon; 106% in the test on SNB-75 CNS; 108% in the test with SNB-19 CNS; 106% in the test on U251 CNS; 99.5% with PC-3 prostate. In addition, the growth in the test with SK-MEL-5 melanoma was 73.8%; in the test with UACC-62 melanoma, 83.3%; with LOX IMVI melanoma, 98.4%; with SK-MEL-28 melanoma, 113%.
Turning to `CCOC(=O)C1=CCC(n2cc(C)c(=O)[nH]c2=O)O1` (stereo not given), the growth in the test with HCT-15 colon is 111%; in the test on HT29 colon, 110%; with SNB-75 CNS it was 103%; with SNB-19 CNS it was 103%; with U251 CNS it was 98.8%; in the test with PC-3 prostate it was 84.7%. Moreover, the growth in the test with SK-MEL-5 melanoma is 112%; with UACC-62 melanoma, 96%; with LOX IMVI melanoma, 98.6%; with SK-MEL-28 melanoma it was 112%.
Take `Cc1ccc(S(=O)(=O)N2CCN(C(=O)CSc3nc4ccc(C)cc4[nH]3)CC2)cc1`: the growth was 110% in the test on HCT-15 colon; 117% in the test with HT29 colon; 109% with SNB-75 CNS; 100% with SNB-19 CNS; 106% in the test on U251 CNS; 88.3% with PC-3 prostate. For the same molecule, the growth is 116% in the test with SK-MEL-5 melanoma, 82.3% in the test with UACC-62 melanoma, 101% with LOX IMVI melanoma and 85.3% in the test with SK-MEL-28 melanoma.
With `O=c1[nH]c(N2CCC(Cc3ccccc3)CC2)nc2sc3c(c12)CCCC3`, the growth is 101% in the test on HCT-15 colon; 83.8% with HT29 colon; 89.4% with SNB-75 CNS; 106% in the test with SNB-19 CNS; 91.7% in the test with U251 CNS; 72.7% with PC-3 prostate. The growth in the test on SK-MEL-5 melanoma was 102%; in the test on UACC-62 melanoma, 98.1%; with LOX IMVI melanoma, 97.4%; in the test on SK-MEL-28 melanoma, 115%.
Take `C[C@@H]1C[C@@H]([C@@H](CC2CC(=O)NC(=O)C2)OC(=O)CC(=O)c2ccccc2)C(=O)[C@@H](C)C1`: the growth in the test on HCT-15 colon is 8.97% (active); in the test on HT29 colon, 10.4%; in the test with SNB-75 CNS, 17.8%; with SNB-19 CNS, 18.9%; with U251 CNS it was 14.7%; in the test with PC-3 prostate it was 12.3%. Also, the growth is 7.03% (active) with SK-MEL-5 melanoma, 11.2% in the test on UACC-62 melanoma, 11.3% in the test with LOX IMVI melanoma and 13.5% with SK-MEL-28 melanoma.
Turning to `Cc1ccc2nc3c(n2c1)C(=O)C(=O)c1ccccc1-3`, the growth in the test on HCT-15 colon is -70.1% (active); in the test with HT29 colon, -39.1% (active); in the test with SNB-75 CNS, -70.2% (active); in the test with SNB-19 CNS, -77.7% (active); with U251 CNS, -86% (active); with PC-3 prostate, -24.5% (active). The growth in the test on SK-MEL-5 melanoma is -95.9% (active); in the test on UACC-62 melanoma, -89% (active); with LOX IMVI melanoma, -72% (active); with SK-MEL-28 melanoma, -86.4% (active).
With `ICCC(c1ccccc1)(c1ccccc1)c1ccccc1`, the growth was 27.7% in the test with HCT-15 colon; 2.63% (active) with HT29 colon; 50.3% with SNB-75 CNS; 65.3% with SNB-19 CNS; 23% in the test with U251 CNS; 49.4% with PC-3 prostate. In addition, the growth is -49.5% (active) in the test on SK-MEL-5 melanoma, -35.3% (active) with UACC-62 melanoma, 16.3% in the test on LOX IMVI melanoma and -70% (active) with SK-MEL-28 melanoma.
With `CSc1nc(N)c2c(n1)N(C)C=NS2(=O)=O`, the growth in the test with HCT-15 colon was 103%; with HT29 colon, 124%; with SNB-75 CNS it was 93.3%; in the test on SNB-19 CNS, 107%; with U251 CNS it was 103%; in the test with PC-3 prostate it was 94.7%. In addition, the growth in the test with SK-MEL-5 melanoma was 104%; in the test on UACC-62 melanoma, 97.4%; in the test on LOX IMVI melanoma it was 98.3%; in the test on SK-MEL-28 melanoma, 122%.

These data come from PubChem BioAssay (NCI).
